PubChem BioAssay (NCATS)
Results filed as inconclusive are left out. Entries that show only a call come without a potency. The source made the active and inactive calls. Calls follow the shape of the dose curve; as a rule, active = well fitted curve in the direction sought with a large enough effect; inconclusive = small, poorly fitted or top-dose-only effect, or another doubt; inactive = no such curve, though single readings can be large; an effect the other way counts as inactive or inconclusive.

How the values were obtained:
[1] = tested on: C33A; assay: Primary qHTS to identify gynecologic anti-cancer compounds using libraries of approved drugs and bioactive compounds (AID 1345084); details: Gynecologic cancer cell panel viability, ATPlite luminescence, 48 h; series mostly up to 57.5 µM; also: nearly all actives have a fitted effect of over 55% in size; also: potency is read from the fitted curve at half-maximal effect
How it was run: (§1)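 Five-point cytotoxicity, 48 h drug exposure at 37 C, 5% CO2, on cells seeded 16 h beforehand. ATP content read by ATPlite luminescence.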

[2] = tested on: CAOV3; assay: as above; details: Gynecologic cancer cell panel viability, ATPlite luminescence, 48 h; series mostly up to 57.5 µM
How it was run: as §1

[3] = tested on: NIH3T3; assay: qHTS assay to identify novel small-molecules to repurpose for Merkel cell carcinoma treatment (AID 1296009); details: MCC and control cell lines, CellTiter-Glo viability, 72 h; series mostly up to 44.8 µM; also: nearly all actives have a fitted effect of over 60% in size
How it was run: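 Cell viability measured by CellTiter-Glo following 72 hr compound treatment at 37 degree celsius, with NPC and MIPE libraries tested in 8- and 11-point concentration series.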

[4] = tested on: CASKI; assay: Primary qHTS to identify gynecologic anti-cancer compounds using libraries of approved drugs and bioactive compounds (AID 1345084); details: Gynecologic cancer cell panel viability, ATPlite luminescence, 48 h; series mostly up to 57.5 µM; also: nearly all actives have a fitted effect of over 55% in size; also: potency is read from the fitted curve at half-maximal effect
How it was run: as §1

[5] = tested on: Es-2; assay: as above; details: Gynecologic cancer cell panel viability, ATPlite luminescence, 48 h; series mostly up to 57.5 µM
How it was run: as §1

[6] = tested on: JEG-3; assay: as above; details: Gynecologic cancer cell panel viability, ATPlite luminescence, 48 h; series mostly up to 57.5 µM
How it was run: as §1

[7] = tested on: HeLa; assay: as above; details: Gynecologic cancer cell panel viability, ATPlite luminescence, 48 h; series mostly up to 57.5 µM
How it was run: as §1

[8] = tested on: Hek293T; assay: as above; details: Gynecologic cancer cell panel viability, ATPlite luminescence, 48 h, control line for the selectivity index; series mostly up to 57.5 µM
How it was run: as §1

[9] = tested on: OV90; assay: as above; details: Gynecologic cancer cell panel viability, ATPlite luminescence, 48 h; series mostly up to 57.5 µM
How it was run: as §1

[10] = tested on: PA-1; assay: as above; details: Gynecologic cancer cell panel viability, ATPlite luminescence, 48 h; series mostly up to 57.5 µM
How it was run: as §1

**Q.** For `C/C=C(/C)C(=O)O[C@H]1C=C(CO)C(=O)[C@H](OC(=O)/C(C)=C/CO)[C@H]1C(C)C`, which Potency [1] is on record?
**A.** 10 µM (active)

**Q.** And the Potency [2]?
**A.** 11.2 µM (active)

**Q.** With `COc1ccccc1-c1ccc(-c2cn(C(=O)N3CCCCC3Cc3ccccc3)nn2)cc1` (centres undefined) as the compound, how does the Potency [3] read?
**A.** inactive

**Q.** And the Potency [1]?
**A.** inactive

**Q.** What about the Potency [4] of the same compound?
**A.** inactive

**Q.** What about the Potency [5] of the same compound?
**A.** inactive

**Q.** And the Potency [6]?
**A.** inactive

**Q.** What does the source list for `Cc1ccnn1-c1ccc(C(=O)N2CCN(S(=O)(=O)c3ccc(Cl)c(C(F)(F)F)c3)CC2)cc1`?
**A.** Potency [1]: inactive; Potency [2]: inactive; Potency [4]: inactive; Potency [5]: inactive; Potency [7]: inactive; Potency [8]: inactive; Potency [6]: inactive; Potency [9]: inactive; Potency [10]: inactive

**Q.** With `COC(=O)c1ccc2c(c1)[nH]c1ncnc(NCCCN3CCCCC3)c12` as the compound, how does the Potency [1] read?
**A.** inactive

**Q.** And the Potency [2]?
**A.** inactive

**Q.** What about the Potency [4] of the same compound?
**A.** inactive

**Q.** What about the Potency [5] of the same compound?
**A.** inactive

**Q.** What about the Potency [7] of the same compound?
**A.** inactive

**Q.** And the Potency [8]?
**A.** inactive

**Q.** What about the Potency [6] of the same compound?
**A.** inactive

**Q.** And the Potency [9]?
**A.** inactive
